Shown are actives, neighbours in structure and some others; about 17% of the full set was active somewhere.
TGFb inhibitor = TGF-b pathway inhibition; 410,000 compounds, 1.2% hits; AID 588855; Potency, µM (titrated, usually from 46.1 µM), without a hit: at the top dose activity, negative = inhibition, actives largely listed as inhibitors; HepG2 CAGA-GFP TGF-b/SMAD3 reporter, GFP fluorescence, 18 h; TGF-beta stimulated, 500 pg/mL final; further: on the % scale 0 is the no-effect control and ±100 the full control effect; nearly all actives have a fitted effect of over 65% in size
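HEPG2 CAGA-GFP reporter cells (1000/well, DMEM with 1% FBS) received compounds, then recombinant TGF-beta at 500 pg/mL final for 18 hours at 37 degrees C. Per-cell GFP summed per well was normalised to unstimulated and stimulated DMSO controls before curve fitting.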
HT1080NT lethal = kills 2HG-producing HT-1080-NT fibrosarcoma cells; 360,000 compounds, 1.6% hits; Potency, µM (titrated, usually from 46.1 µM), without a hit: top-dose activity, negative = less viability, actives largely listed as cytotoxic; HT-1080-NT fibrosarcoma viability, CellTiter-Glo ATP luminescence, 48 h;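 further: NT is the 2HG producing partner of a matched IDH1 knockdown line; 0% = DMSO-treated cells and -100% = media-only wells without cells; nearly all actives have a fitted effect of over 55% in size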
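Toxicity toward the 2HG-producing NT line was scored as %Activity, normalised to DMSO and no-cell wells, from CellTiter-Glo luminescence after 48 hours' treatment.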
TDP1 cell CPT = growth inhibition of DT40 Tdp1-/-;hTDP1 cells with camptothecin (screen for TDP1 inhibitors); chicken DT40 Tdp1-/-;hTDP1 cells + 20 nM CPT, ATP luminescence, 48 h; Potency, µM (series often up to 46.2 µM), inactives show top-dose activity change, negative = growth inhibition, usual class: inhibitors; 420,000 compounds, 12% hits; further: on the % scale 0 is the no-effect control and ±100 the full control effect; nearly all actives have a fitted effect of over 55% in size
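Chicken DT40 Tdp1-/- cells stably complemented with human TDP1 were seeded at 400 cells/well in medium containing 20 nM camptothecin, exposed to pin-transferred compounds, and grown at 37 °C for at least 48 hr. Viability was read as ATP luminescence.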
DT40 TDP1 no CPT = qHTS for Inhibitors of human tyrosyl-DNA phosphodiesterase 1 (TDP1): qHTS in cells in absence of CPT; 420,000 compounds, 15% hits; Potency, µM (doses to about 46.2 µM), for the others: at the top dose activity change, negative = growth inhibition, hits mostly inhibitors; DT40 Tdp1-/- hTDP1 cells, no CPT, ATP luminescence, 48 h; further: on the % scale 0 is the no-effect control and ±100 the full control effect; nearly all actives have a fitted effect of over 55% in size
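Luminescent ATP content (CellTiter-Glo) served as the growth readout. Knockout chicken DT40 cells expressing human TDP1 were exposed to compounds without camptothecin for a minimum 48 hr at 37 °C.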
HepG2 viability = kills HepG2 cells in TGF-b inhibitor counter-screen; HepG2 CAGA-GFP viability, ATP luminescence, 18 h; Potency, µM (titrated, usually from 46.1 µM), without a hit: at the top dose activity change, negative = cytotoxicity, usual class: cytotoxic; 410,000 compounds, 0.76% hits; AID 588856
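HepG2 CAGA-GFP cells (1000/well, DMEM with 1% FBS) received compound, then TGF-beta at 500 pg/mL final, and were incubated 18 hours at 37 degrees C. Viability was read by CellTiter-Glo luminescence. Media-only wells were set as complete cell-killing and DMSO as no toxicity.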
HT1080 IDH1KD tx = kills HT-1080 cells with IDH1 knockdown | 360,000 compounds, 2% hits | HT-1080 IDH1 knockdown viability, ATP luminescence, 48 h | AID 686971 | Potency, µM (doses to about 46.1 µM), for the others: at the top dose activity, negative = toxicity, hits mostly cytotoxic;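 further: 0% = DMSO wells and -100% = cell-free medium wells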
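Viability of IDH1-knockdown HT-1080 fibrosarcoma cells was assessed by CellTiter-Glo after 48 h at 37 °C with titrated compound; concentration-effect curves were classified by fit quality and response size.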
* = called active by the depositor; ? = inconclusive; · = no result shown; [ ] = dose if it differs, or a comment. The call rests on the fitted dose curve; in most records, active means well fitted curve in the direction sought with a large enough effect; inconclusive means small, poorly fitted or top-dose-only effect, or another doubt; inactive means no such curve, though single readings can be large; an effect the other way counts as inactive or inconclusive. Potency means the concentration at half of the fitted maximal effect.

SMILES	TGFb inhibitor	HT1080NT lethal	TDP1 cell CPT	DT40 TDP1 no CPT	HepG2 viability	HT1080 IDH1KD tx
O=C(NC1CCCCC1)C(c1ccc(C(F)(F)F)cc1)n1c(=O)c(-c2ccccc2)nc2ccccc21 (stereo not drawn)	·	-20%	?	13µM*	·	0%
CC(=O)c1ccc(S(=O)(=O)Nc2cccc(-n3cnnn3)c2)cc1	3%	-4%	-28%	0%	4%	-2%
COC(=O)c1c(NC(=O)c2ccc(S(=O)(=O)N3CC(C)OC(C)C3)cc2)sc2c1CCN(C)C2 (stereo not drawn)	35%	-3%	?	?	-62%	-30%
CC(=O)Nc1cccc(C(=O)N2CCN(S(=O)(=O)c3ccc(C4CCCCC4)cc3)CC2)c1	?	-28%	?	23µM*	-17%	-16%
O=C1C2C3C=CC(C4CC34)C2C(=O)N1/N=C/c1cccs1 (stereo not drawn)	-6%	14%	-18%	?	-16%	15%
Cc1cc(NC(=O)COC(=O)c2ccc(S(=O)(=O)N3CCCc4ccccc43)cc2)no1	13%	4.1µM*	3.7µM*	3.3µM*	-12%	4.1µM*
O=C(CSC1CS(=O)(=O)c2cc([N+](=O)[O-])ccc21)NNC(=O)c1ccc(Cl)cc1 (stereo not drawn)	13µM*	-9%	5.2µM*	2.3µM*	-67%	5%
CCC1CN(C(=O)N2CCC(C(=O)NCc3ccc(OC)cc3OC)CC2)c2cc(C)ccc2O1 (stereo not drawn)	?	·	?	18µM*	-38%	·
O=C(Nc1ccc(C(F)(F)F)cc1)C1CCCN1S(=O)(=O)c1cccc2cccnc12 (stereo not drawn)	?	?	?	23µM*	-30%	?
Ic1ccc(/C=C2\C=Cc3ccccc32)cc1	-6%	·	?	?	-6%	·
COc1ccccc1NC(=O)c1ccc2nc(C)sc2c1	11%	3%	-2%	-16%	1%	-1%
C#CCOCCOCCOCCNc1nc(N2CCN(C(=O)CCCCCCCCCCNC(=O)[C@H]([C@@H](C)CC)n3cc(CCCCCN)nn3)CC2)nc(N2CCN(C(=O)CCCCCCCCCCNC(=O)[C@@H]([C@H](C)O)n3cc(C)nn3)CC2)n1	?	?	16µM*	?	-102%	?
Cc1ccc(S(=O)(=O)N(CC(=O)N2CCN(c3ccc(F)cc3)CC2)C2CCCCC2)cc1	-9%	2%	?	21µM*	-12%	-9%
O=C(/C=C/c1ccc(Cl)cc1)NC(=S)Nc1ccc(NC(=O)c2ccco2)cc1	-9%	?	?	8.2µM*	10%	?
Cc1ccc(S(=O)(=O)N2CCCCC2)cc1NC(=O)c1cccs1	-24%	1%	26µM*	-10%	-9%	-11%
C[C@@H]1CC=C[C@H]2[C@H]1C(=O)N(Cc1ccccc1)[C@H]2c1ccc2ccccc2c1	?	-25%	?	?	-22%	?
Cc1cccc(OCC(=O)Nc2ccncc2)c1	-2%	-16%	4%	?	-3%	-1%
CCC1(c2ccccc2)NC(=O)N(CC(=O)NNC(=O)c2ccc(F)cc2)C1=O (stereo not drawn)	0%	12%	-13%	-7%	-1%	3%
NC(c1csc(Nc2ccc(C(=O)c3ccccc3)cc2)n1)C1CCCCC1 (stereo not drawn)	?	?	?	?	-103%	15µM*
Cc1noc(C)c1CSCC(=O)Nc1cc(Cl)ccc1N1CCCCC1	?	2%	-26%	?	8%	-1%
CC1Cc2ccccc2N1C(=S)Nc1cccc(S(=O)(=O)N(C)C)c1 (stereo not drawn)	?	-1%	16µM*	?	-28%	-16%
CCC(=O)Nc1nnc(S(=O)(=O)N2CCCCCC2)s1	13%	1%	0%	-10%	3%	8%
COc1ccc(CCN2CCCn3c2nc2c3c(=O)[nH]c(=O)n2C)cc1OC	19%	?	26µM*	7.3µM*	7%	18µM*
COC(=O)Cc1c(C)[nH]n(-c2cc(Cl)cc(Cl)c2)c1=O	?	?	3%	2%	-48%	?
CC(C)N(C(=O)COC(=O)c1ccccc1C(=O)c1ccc(Cl)c([N+](=O)[O-])c1)C(C)C	3%	18µM*	?	?	-3%	21µM*
SMILES	TGFb inhibitor	HT1080NT lethal	TDP1 cell CPT	DT40 TDP1 no CPT	HepG2 viability	HT1080 IDH1KD tx
Cc1cc(-n2c(SCC(=O)NCc3ccccc3)nc3ccsc3c2=O)ccc1Cl	-25%	·	16µM*	?	-31%	·
Cc1nn(CC(C)C(=O)N2CCN(S(=O)(=O)c3ccc(Cl)cc3)CC2)c(C)c1C (stereo not drawn)	7%	2%	10%	-6%	-1%	6%
COc1ccc(NC(=O)CC2C(=O)N(C)C(=S)N2Cc2ccc3c(c2)OCO3)cc1 (stereo not drawn)	-18%	-6%	2%	-2%	3%	-7%
COc1cccc(N2CCN(C(=O)C3CCN(S(=O)(=O)c4c(C)noc4/C=C/c4ccccc4F)CC3)CC2)c1	-17%	·	?	?	-18%	·
Cc1cccc(N(C)c2cc(C)nc3nc(C)nn23)c1	?	-16%	16µM*	?	0%	-3%
Cc1cccc(C)c1Cn1c(C)c(C(=O)NCc2ccc(C#N)cc2)sc1=O	?	?	?	18µM*	-12%	?
COc1ccc(Nc2ccc3cc(S(=O)(=O)N4CCCC4)ccc3n2)cc1Cl	-5%	·	21µM*	21µM*	-13%	·
N=C(N)Cc1ccccc1Sc1ccccc1	5%	-3%	9.2µM*	8.2µM*	0%	-18%
CCOc1ccc(NC(=O)CN(C)C(=O)c2ccc(C)o2)cc1OCC	3%	18%	16%	-13%	0%	24%
Cc1ccc(N2CC(NC(=O)c3ccc(S(=O)(=O)N4CCCC4)cc3)CC2=O)cc1C (stereo not drawn)	-3%	·	?	18µM*	3%	·
CCCCOc1cccc(C(=O)N(Cc2ccccc2)C2CCS(=O)(=O)C2)c1 (stereo not drawn)	-22%	-8%	13µM*	15µM*	-9%	-14%
COc1ccc(OC)c(CNC(=O)c2cc3ccc4cccnc4c3[nH]2)c1	?	·	?	26µM*	-46%	·
CCOC(=O)N1C2=NC(C(=O)OC)=C(C(=O)OC)[C@@H]3N(Cc4ccccc4)c4ccccc4[C@]23C[C@H]1C(=O)OC	1%	6%	18µM*	?	-6%	9%
CCOC(=O)COc1ccc(F)cc1C(=O)c1ccn2nc(-c3ccc(Cl)cc3)cc2n1	-17%	·	3%	0%	0%	·
Cc1csc2c(NCCCN3CCOCC3)ncnc12	-10%	2%	6%	1%	6%	0%
Cc1cccc2cc(CN(CC3CCCO3)C(=O)C3CC3)c(N(C)C)nc12 (stereo not drawn)	·	·	-3%[9.04 µM]	1%	·	·
Oc1ccc(/C=N/Nc2cccc3cccnc23)c(O)c1	?	?	?	?	-52%	-14%[9.24 µM]

From PubChem BioAssay
